In the library only some 4.1% were active in any assay of this set; here they are far more common.
aSyn 5UTR inh – 5' untranslated region of α-synuclein, MLPCN primary screen | alpha-synuclein 5'UTR reporter, inhibitor activity | inhibition, % (tested at 7.5 µM) | 300,000 tested, 0.82% active; in the data active = inhibition above about 60%;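 also: H4 neuroglioblastoma cells stably carrying SNCA 5'UTR luciferase fusion; 0% = DMSO wells and 100% = positive control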
Mdm2-MdmX inh – inhibitors of human Mdm2/MdmX interaction; O15151+Q00987; SaOS-2 split-luciferase Mdm2/MdmX complementation, luminescence; inhibition, % at 8 µM; 330,000 tested, 3% active; AID 485346;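 active = inhibition of at least 50% at 8 µM in the primary screen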
KLF5 inhibitor – inhibitors of KLF5 expression. DLD-1 KLF5 promoter-luciferase reporter, luminescence. 290,000 tested, 0.23% active. AID 1700. inhibition, % at 5 µM;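 active = inhibition above a per-plate limit of that plate's mean compound inhibition plus 3 SD, cut at about 60% in these data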;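 also: 0% = DMSO wells and 100% = LY294002 at 200 µM; higher means less KLF5 promoter-driven luciferase light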
Jurkat NFkB inh – inhibitors of the PMA/ionomycin-induced NF-kB reporter in Jurkat cells; PMA/ionomycin-induced NF-kB luciferase reporter, luminescence; inhibition, % at 4 µM; 330,000 tested, 0.53% active; in the data active = inhibition above about 50%
697 NFkB inh – inhibitors of the PMA/ionomycin-induced NF-kB reporter in 697 B cells; AID 435022; 330,000 tested, 0.33% active; 697 B-cell NF-kB luciferase reporter, 16 h; inhibition, % at 4 µM; in the data active = inhibition above about 35%
Gli-Sufu block – Gli-Sufu pathway antagonism; Sufu-KO-LIGHT fibroblasts, Gli luciferase reporter luminescence; inhibition, % at 5 µM; 340,000 tested, 0.74% active; AID 588413;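 active = inhibition above about 55%, limit read from the data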;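 also: 0% = DMSO-treated cells and 100% = wells with medium but no cells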
Mdm2 MdmX conf – human Mdm2/MdmX binding inhibition, confirmed | shares compounds with Mdm2-MdmX inh | luminescent assay | inhibition, % at 8 µM | 10,000 tested, 55% active; in the data active = inhibition above about 40%
FLuc counter – counter-screen for Mdm2/MdmX inhibitors: full-length luciferase. inhibition, % at 8 µM. shares compounds with Mdm2-MdmX inh. 6,200 tested, 77% active. SaOS-2 full-length luciferase counterscreen, luminescence;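 active = mean inhibition at 8 µM reaching about 37%, which flags the compound as non-specific, limit read from the data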;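 also: p53-null SaOS-2 cells with luciferase driven by a doxycycline-inducible promoter; compound on cells about two nights before reading with doxycycline added after day one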
Numbers without * were called inactive; nt = not tested or not shown.

SMILES	aSyn 5UTR inh	Mdm2-MdmX inh	KLF5 inhibitor	Jurkat NFkB inh	697 NFkB inh	Gli-Sufu block	Mdm2 MdmX conf	others
O=C1C(=O)N2C(=C1C(=O)N1CCCCCC1)c1ccccc1CC21CCCC1	-3	2	-29	13	0	-1	nt
O=C(NCc1cccs1)C(=O)NCC1OCCCN1S(=O)(=O)c1cc(F)ccc1F (centres undefined)	0	2	-41	-15	-11	-4	nt
COc1cccc(NC(=O)c2ccc(NC(=O)C3CC(=O)OC34CCCCC4)cc2)c1 (centres undefined)	32	-13	1	7	3	17	nt
Cc1cccc(-c2cc3nc4c(c(N5CCC6(CC5)OCCO6)n3n2)CCCC4)c1	nt	19	10	-28	-50	-8	nt
Cc1nc2c3ccccc3nc(NNC(=O)CCC(=O)NCCN3CCN(c4ccccc4)CC3)n2n1	-1	6	-26	17	23	2	nt
CCOc1cc(/C=C2/NC(=O)N(CC(=O)OC)C2=O)ccc1O	-66	13	-8	-6	-15	32	nt
Cn1ccnc1SCC(=O)Nc1nc2c(F)c(F)c(F)cc2s1	-19	-30	-57	3	-46	-11	nt
COc1ccc(C(=O)Nc2ccnn2C2CCN(C(=O)c3cnsn3)CC2)cc1	-45	4	-30	-15	6	-7	nt
CCc1ccc(N=C2N=C(N)c3ccccc32)cc1	-98	55*	-16	-7	-28	-31	-9
O=C(O)c1ccc(Cl)c(NCc2cccs2)c1	11	24	-13	-4	2	-15	nt
O=C(Nc1c(F)cccc1F)c1cnc(N2CCN(c3ccccn3)CC2)c2ccccc12	-7	57*	1	20	16	11	32
CNC[C@H](Cc1cccc2ccccc12)NC[C@H](CCSC)NCC1CCC(C(C)(C)C)CC1 (some centres undefined)	nt	60*	nt	0	7	nt	5
CCc1cc(SC#N)cc(C)c1N	7	-8	-14	-3	16	2	nt
O=C(Nc1cccc(F)c1)N1CCCC(CNS(=O)(=O)Cc2ccccc2)C1 (centres undefined)	9	3	0	0	14	-1	nt
CCOc1ccc(CN(CC)C(=O)c2ccc3c(c2)[nH]c(=O)c(=O)n3CC)cc1OC	13	-11	-21	-2	1	1	nt
CC[C@H](C)[C@@H](CNC)NC[C@@H](Cc1ccc(O)cc1)NCC(C)(C)C	5	39	-22	1	10	6	nt
CCCNC(=O)c1nc(C)n(-c2cc(Cl)ccc2Cl)n1	4	7	-6	-6	10	-9	nt
NS(=O)(=O)c1ccc(NC(=O)CNC(=O)c2ccc3c(c2)OCO3)cc1	nt	10	nt	8	-1	3	nt
COc1ccc(Cl)cc1NC(=O)c1nnn(CC(=O)Nc2ccc(OC)c(OC)c2)c1N	11	69*	-17	0	3	-2	40	FLuc counter=32
Cc1cc(S(=O)(=O)NCCc2ccccc2)ccc1-n1cnnn1	8	3	-17	3	-1	20	nt
Cc1cc(C)nc(NC(=O)c2ccc3c(c2)OCO3)c1	-94	-4	-44	-19	-20	nt	nt
NS(=O)(=O)c1ccc(CCNC(=O)c2ccc(NC3=NC4CS(=O)(=O)CC4S3)cc2)cc1 (centres undefined)	-7	-6	-2	9	11	0	nt
Cc1occc1C(=O)N1CCCC(N2CCN(c3ccccc3F)CC2)C1 (centres undefined)	0	13	-23	-14	-4	2	nt
NC(=O)[C@H]1CC2(CC(c3cccc(NC(=O)COc4ccc(Cl)cc4)c3)=NO2)CN1C(=O)CC(c1ccccc1)c1ccccc1 (some centres undefined)	17	54*	nt	10	5	8	24
CCc1ccc2c(c1)cc(CN(C(=S)Nc1ccccc1C)C1CC1)c1nnnn12	26	12	3	-3	11	9	nt
SMILES	aSyn 5UTR inh	Mdm2-MdmX inh	KLF5 inhibitor	Jurkat NFkB inh	697 NFkB inh	Gli-Sufu block	Mdm2 MdmX conf	others
c1cc2c(cc1C1CCCCC1)c1c3n2CCN=C3CCC1	5	53*	-16	1	-31	1	23
O=C(CCCN1C(=O)NC2(CCCC2)C1=O)NCc1ccccc1	nt	2	nt	2	21	2	nt
C#CCOCCOCCOCCNc1nc(N2CCN(C(=O)CCCCCCCCCCNC(=O)Cn3cc(CCCCCN)nn3)CC2)nc(N2CCN(C(=O)CCCCCCCCCCNC(=O)[C@H]([C@@H](C)CC)n3cc(CCCCCN)nn3)CC2)n1	nt	100*	nt	-16	-47	5	21
CCN(CC)c1ccc(NC(=O)c2ccc3c(c2)c(C)c(C)n3C)cc1	-33	61*	-23	18	-6	22	48*	FLuc counter=71*
COc1cccc(/C=N/Nc2cc(-n3nc(C)cc3-c3ccccc3)ncn2)c1O	110*	59*	-38	19	2	41	78*	FLuc counter=50*
CC(=O)C1=C(O)C(=O)N(c2cccc(Br)c2)C1c1ccccc1Cl (centres undefined)	5	4	-45	-12	-12	-25	nt
C1=CCN(Cc2ccccc2)C1	28	12	-22	-3	11	-17	nt
O=C(Nc1cc(Cl)ccc1O)c1snnc1-c1ccccc1	6	93*	-12	-5	7	5	58*	FLuc counter=23
O=c1cc(N2CCCCC2)c(-c2ccccc2)nn1Cc1c(Cl)cccc1Cl	54	56*	-66	-10	-17	6	32
CCOC(=O)C1=Nc2ccccc2C1=[N+]=[N-]	21	51*	-15	-26	-20	19	9
COc1ccc(C(=O)Nc2nc(-c3cccs3)c(NC(C)=O)s2)cc1	-83	26	1	-17	25	7	nt
O=[N+]([O-])c1ccc(-[n+]2ccc3ccccc3c2)c([N+](=O)[O-])c1	-105	100*	nt	-10	-44	16	56*	FLuc counter=5
CN1CCN(c2ccc(S(=O)(=O)N3CCOCC3)cc2NC(=O)CC(C)(C)C)CC1	nt	-5	nt	2	18	-3	nt
C[C@@H]1CN([C@H](C)CO)C(=O)c2cc(NS(=O)(=O)c3ccc(F)cc3)ccc2O[C@@H]1CN(C)Cc1ccc(Cl)c(Cl)c1	nt	78*	nt	-12	-11	-5	57*	FLuc counter=50*
C[C@H]1[C@H](C)CC[C@]2(C(=O)O)CC[C@]3(C)C(=CC[C@@H]4[C@@]5(C)C[C@@H](O)[C@H](O)C(C)(C)[C@@H]5CC[C@]43C)[C@H]12	5	68*	-2	4	22	-13	25
COc1ccc(C)cc1S(=O)(=O)NCCN1CCOCC1	5	8	-24	7	17	2	nt
Cc1ccc(C)c(C(=O)Nc2cc(C)nn2-c2nc(C)cc(C)n2)c1	-19	57*	6	24	-12	10	39	FLuc counter=60*
C/C(=N/Nc1cc(-c2ccccc2)nc(-c2ccccc2)n1)c1ccc(O)cc1	-55	56*	-15	1	-52	3	19
CCN(C(=O)CO/N=C/c1ccc(OC)cc1OC)c1c(N)n(Cc2ccccc2)c(=O)[nH]c1=O	nt	-9	nt	-2	18	-4	nt
O=C(c1ccc(Cl)c(Cl)c1)N1CCC(=O)N(C(COCc2ccc(Cl)cc2)Cc2ccccc2)CC1 (centres undefined)	16	52*	-11	-4	10	21	27
